Measurements reported in PubChem BioAssay.
Some of the results follow. Values without a mark were called inactive. Active and inactive are the calls of the source.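 Rule for the calls, unless noted: active = dye signal at least 3 control SD above or below untreated wells in both duplicates, raw fluorescence within 3, either direction; inactive = the rest.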

Experiments:
[1] = molecular target: Inward rectifier potassium channel 2 (Mus musculus) (UniProt P35561); assay: inhibition of Kir2.1 inward rectifier potassium flux – cell-based, FluxOR thallium flux, duplicate, confirmation (AID 2032;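 active = Primary-screen hit whose thallium flux fell at least 3 control SD below untreated wells in both duplicates, with normal baseline fluorescence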); details: Kir2.1-expressing cells, FluxOR thallium flux fluorescence, at 10 µM; hits give low values
[2] = parental HEK293 cell activity, no Kir2.1 – FluxOR thallium flux, duplicate, single concentration, counter-screen for Kir2.1 inhibitor project, confirmation (AID 2105); details: parental HEK293 cells, FluxOR thallium flux fluorescence, at 10 µM; 0% = unstimulated blank wells;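 for FluxOR signal as % of negative control (100 = no effect): percent is based on the flux ratio of peak minus minimum fluorescence over baseline F0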

Chain of Inward rectifier potassium channel 2 (Mus musculus) (P35561 whole entry, looked up): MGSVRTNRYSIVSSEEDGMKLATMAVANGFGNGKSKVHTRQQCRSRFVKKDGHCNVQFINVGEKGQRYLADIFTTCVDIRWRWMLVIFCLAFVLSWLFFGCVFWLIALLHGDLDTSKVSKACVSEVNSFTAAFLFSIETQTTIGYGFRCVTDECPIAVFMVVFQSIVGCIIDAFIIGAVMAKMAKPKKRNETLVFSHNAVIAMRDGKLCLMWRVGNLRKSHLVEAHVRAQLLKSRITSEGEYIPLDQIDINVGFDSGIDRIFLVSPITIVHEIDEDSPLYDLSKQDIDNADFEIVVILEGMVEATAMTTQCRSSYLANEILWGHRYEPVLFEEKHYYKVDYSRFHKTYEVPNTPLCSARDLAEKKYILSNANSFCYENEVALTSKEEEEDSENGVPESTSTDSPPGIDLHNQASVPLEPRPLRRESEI

SMILES	Tl flux remaining, % of negative control (hits give low values) [1]	outcome [2]	FluxOR signal as % of negative control (100 = no effect) [2]	outcome [1]
C(=C\c1ccccc1)/CSc1nnc(-c2cccnc2)n1Cc1ccco1	37% (active)	inactive		
Cn1c(SCC(=O)N2CCCc3ccccc32)nc2ccccc2c1=O	71.5% (active)		66.5% (active)	
CCN(CC)CCC(c1ccc2c(c1)OCO2)c1c(OC)cc(OC)c2c(-c3ccccc3)cc(=O)oc12 (centres undefined)	65.5% (active)	inactive		
COc1ccc(F)c(-c2nc(CN3CCC(c4ccccc4)CC3)c(C)o2)c1	45.5% (active)	inactive		
COc1ccc(CCC(C)N2CCc3ccccc3C2)cc1 (centres undefined)	25.5% (active)	inactive		
COc1ccc2c(c1)C=CC1(O2)N(CCO)c2ccccc2C1(C)C (centres undefined)			53.5% (active)	inactive
COc1cccc(CN(C)CC(O)COC(c2ccccc2)c2ccccc2C)c1 (centres undefined)	66% (active)	inactive		
Cc1cc(C)c(C)c(S(=O)(=O)Nc2ccc(O)cc2)c1C	65.5% (active)	inactive		
OCCNCc1cccc(OCc2ccccc2Cl)c1	62% (active)	inactive		
C=CCNC(=S)/N=c1/ccccn1Cc1ccccc1	64% (active)	inactive		
CCCCCCCCCCOC(=O)Cn1c(COc2ccc(C)cc2)[n+](C)c2ccccc21		inactive		inactive
CC(C)(c1ccccc1)c1ccc(OCCN2CCCC2)cc1	44% (active)	inactive		
CC1COc2ccccc2N1S(=O)(=O)c1ccccc1 (centres undefined)	60% (active)	inactive		
CN(Cc1ccccc1)C(=O)CCc1ccccc1		inactive		inactive
CC12CN(Cc3ccccc3)CC(C)(CN(Cc3ccccc3)C1)C2=NO	54.5% (active)	inactive		
COc1cccc(CNCCc2c[nH]c3ccccc23)c1OCc1ccccc1F	23.5% (active)	inactive		
CN(Cc1ccccc1)CC(O)COc1ccc(CNCc2cc3ccccc3s2)cc1 (centres undefined)	33.5% (active)		74.5% (active)	
COc1cc(CNCc2ccc(OC)c3ccccc23)cc(OC)c1OC	51% (active)	inactive		
CCn1cc(CCC(=O)NCc2ccc(F)cc2)c2ccccc21	56.5% (active)	inactive		

SMILES	Tl flux remaining, % of negative control (hits give low values) [1]	outcome [2]	FluxOR signal as % of negative control (100 = no effect) [2]	outcome [1]
Clc1ccc(-c2cc(C3CCNCC3)[nH]n2)c(Cl)c1	22.5% (active)	inactive		
CCCCCCCCn1c2c(c(=N)c3c1CCC3)CCCC2	10% (active)	inactive		
Cc1ccc(-c2nn(-c3ccccc3)cc2/C=C2\SC(=S)N(CCCCCC(=O)O)C2=O)o1			75% (active)	inactive
COc1cc(/C=N/O)cc(Br)c1OS(=O)(=O)c1ccc(C)cc1	57.5% (active)	inactive		
CC1CN(C(=O)CCC(=O)NCCCN2CCC(Cc3ccccc3)CC2)c2cc(Cl)ccc2O1 (centres undefined)	35.5% (active)	inactive		
COCCNC(=O)COc1ccc(N(C)S(=O)(=O)c2ccc3ccccc3c2)cc1	58% (active)	inactive		
Clc1c(OCCCn2ccnc2)ccc2ccccc12		inactive		inactive
CSc1c(SCc2ccccc2)cnn(Cc2ccccc2)c1=O		inactive		inactive
O=C(Nc1ccccc1Cl)/C(Cl)=C(\Cl)S(=O)c1ccccc1 (centres undefined)	60.5% (active)		57.5% (active)	
O=C(CCl)N(Cc1cccc([N+](=O)[O-])c1)c1cccc(Cl)c1		inactive		inactive
NC(N)=Nc1nc(-c2ccccc2)c2cc(Cl)ccc2n1		inactive		inactive
c1ccc(CSc2nnc(-c3ccco3)n2Cc2ccccc2)cc1	54% (active)	inactive		
CCCCOC(=O)Cn1c(=O)n(CC(=O)OCCCC)c2cc(C)ccc21		inactive		inactive
COc1ccc(CN2CCC(c3nc4ccc(Cl)cc4[nH]3)CC2)cc1	30% (active)	inactive		
COc1ccccc1CCNS(=O)(=O)c1cc2c3c(c1)C(C)C(=O)N3CCC2 (centres undefined)	62% (active)	inactive		
COc1cccc(CN(C)CC2CCCN(CCc3ccc(Cl)cc3)C2)c1OC (centres undefined)	49% (active)	inactive		
COc1ccc(Nc2ncnc3sc(C)cc23)cc1		inactive		inactive
COc1ccc(CCNCc2c(-c3ccccc3)n(C)c3ccccc23)cc1	33.5% (active)		72% (active)	
